Laboratory results from PubChem BioAssay (Tox21).
Results filed as inconclusive are left out. Entries that show only a call come without a potency. Where a structure was tested more than once in an assay, its records may differ in their call. Unmarked numbers belong to inactive results. Active and inactive are the calls of the source. Calls follow the shape of the dose curve; as a rule, active = well fitted cell-killing curve with a large enough effect in the repeat runs; inconclusive = weak or mixed curves, or effect the other way; inactive = flat fitted curve, though single readings scatter.

Test: qHTS assay to identify small molecule agonists of the TGF-beta/Smad signaling pathway - cell viability counter screen (AID 1346829); also: nearly all actives have a fitted effect of over 45% in size; as to activity change, negative = cytotoxicity: top concentration of the series differs between compounds
Settings: SBE-bla HEK293T viability, CellTiter-Glo luminescence, 5 h; series mostly up to 76.8 µM
Source text: National Center for Advancing Translational Sciences [NCATS]
NIH Chemical Genomics Center [NCGC]
U.S. Environmental Protection Agency [EPA]
National Institutes of Environmental Health Sciences [NIEHS]
National Toxicology Program [NTP]
U.S. Food and Drug Administration [FDA]
Transforming growth factor beta (TGF-beta) superfamily consists of a large number of structurally related dimeric proteins that act as hormones or local mediators in regulating a wide range of biological functions. This superfamily includes TGF-betas themselves, the bone morphogenetic proteins (BMPs) and the activins. These ligands induce oligomerization of serine/threonine receptor kinases and phosphorylate the cytoplasmic signaling molecules of Smad protein family. CellSensor SBE-bla HEK 293T cell line (Life Technologies, Carlsbad, CA), responsive to TGF-beta was used to screen Tox21 10K compound library for identification of agonists/antagonists of the Smad signaling pathway. This cell line contains a beta-lactamase reporter gene under control of the Smad binding element (SBE) stably integrated into HEK 293T cells. Also cytotoxicity of the compounds was tested in parallel by measuring the cell viability using CellTiter-Glo assay system in the same wells.
Tox21 Assay Protocol Summary:
SBE-bla HEK 293T cells were dispensed at 4,000/well in 6 uL of assay medium into black wall/clear-bottom 1536-well plates using a Multidrop Combi (ThermoFisher Scientific, Waltham, MA) dispenser. After the assay plates were incubated at 37 C and 5% CO2 for an overnight, 23 nL of compounds dissolved in DMSO, positive controls or DMSO only was transferred to the assay plate by a Pintool station (Kalypsys, San Diego, CA). The assay plates were incubated at 37 C and 5% CO2 for 5 hr. One uL of LiveBLAzer B/G FRET substrate (Life Technologies) was added using a Flying Reagent Dispenser (FRD, Aurora Discovery, San Diego, CA) and the plates were incubated at room temperature for 2 hr. Fluorescence intensity (405 nm excitation, 460 nm and 530 nm emissions) was measured using an Envision plate reader (PerkinElmer, Shelton, CT). For cytotoxicity read, 4 uL of CellTiter-Glo reagent (Promega Corporation, Madison, WI) was added to each well of the assay plates using FRD. After 30min incubation at room temperature, the luminescence intensity was measured using ViewLux plate reader (PerkinElmer).
Potency is read from the fitted curve at half-maximal effect.

Compound	Potency	activity change, negative = cytotoxicity
CC(=O)O[C@]1(C(C)=O)CC[C@H]2[C@@H]3C=C(C)C4=CC(=O)CC[C@]4(C)[C@H]3CC[C@@]21C	inactive	
COc1ccc2nc(N)sc2c1	inactive	
COCCOCCOCCO	inactive	
CC(=O)Oc1ccc(C(c2ccc(OC(C)=O)cc2)c2ccccn2)cc1	inactive	
C=CCOC(=O)C(=C)C	inactive	
CCCCCCCCCCCCO	inactive	
CC(C)=CCO	inactive	
COC(=O)c1ccc(C)cc1	inactive	
O=[Se](O)O	2.19 µM (active)	8.13% [at 15.8 µM]
O=C(O)CCCCCCCCCCCC(=O)O	inactive	
Nc1ccc(O)c(N)c1	inactive	
C=CCCCCCCCCCC	inactive	
[Na+]	inactive	
Cc1ccc(S(=O)(=O)NCl)cc1	inactive	
CN(C)C	inactive	
c1ccc2cc3ccccc3cc2c1	inactive	
CC(=O)OC(C)C	inactive	
O=C(O)c1ccc(O)cc1	inactive	
Nc1ccc2c(c1)C(=O)c1ccccc1C2=O	inactive	
CCCCCCCCCCC(CO)CCCCCCCC (stereo not given)	inactive	

Compound	Potency	activity change, negative = cytotoxicity
C=CC(=O)OCCCC	inactive	
CC1(C)OC(=O)NC1=O	inactive	
COc1ccc(-c2coc3cc(O)cc(O)c3c2=O)cc1	inactive	
COc1cc([C@H]2Oc3cc([C@H]4Oc5cc(O)cc(O)c5C(=O)[C@@H]4O)ccc3O[C@@H]2CO)ccc1O	inactive	
Oc1c(Cl)ccc(Cl)c1Cl	inactive	
C[C@]12CC[C@@H]3c4ccc(O)cc4CC[C@H]3[C@@H]1CC[C@@H]2O	inactive	
CC1(C)O[C@@H]2C[C@H]3[C@@H]4C[C@H](F)C5=CC(=O)C=C[C@]5(C)[C@@]4(F)[C@@H](O)C[C@]3(C)[C@]2(C(=O)CO)O1	inactive	
ClC/C=C/CCl	inactive	
CCOC(=O)C(C)Oc1ccc(Oc2cnc3cc(Cl)ccc3n2)cc1 (stereo not given)	inactive	
NCCS(=O)(=O)O	inactive	
Clc1ccc(Sc2cc(Cl)c(Cl)cc2Cl)cc1	inactive	
NCCN	inactive	
Nc1ccc(N)c(Cl)c1	inactive	
Cc1ccc(N)c([N+](=O)[O-])c1	inactive	
O=Cc1ccccc1C=O	inactive	
Cc1ccc2c(c1)C(=O)OC2=O	inactive	
CCc1cccc2c3c([nH]c12)C(CC)(CC(=O)O)OCC3 (stereo not given)	inactive	
CC(C)(Oc1ccc(Cl)cc1)C(=O)O	inactive	
CC/C=C\C/C=C\C/C=C\CCCCCCCC(=O)O	inactive	
